High-throughput results deposited in PubChem BioAssay by National Center for Advancing Translational Sciences (NCATS).
Giardia kill: kills Giardia lamblia; Giardia lamblia trophozoite viability; activity change, % at 7.66 µM, hits read low; 0.15% of 340,000 active; AID 540267; in the data active means activity change below about -80%; inconclusive means between about -30% and that limit;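 further: parasites exposed to compound for two days anaerobically before the ATP read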
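Viability, read as ATP luminescence: trophozoites at 100 cells/well, compound added, 48 hrs anaerobic at 37 deg C, then 15-30 min room-temperature development before reading.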
TGFb inhibitor: inhibitors of TGF-b signaling | AID 588855 | 1.2% of 410,000 active | HepG2 CAGA-GFP TGF-b/SMAD3 reporter, GFP fluorescence, 18 h; TGF-beta stimulated, 500 pg/mL final | Potency, µM (highest dose often 46.1 µM), actives largely listed as inhibitors; further: nearly all actives have a fitted effect of over 65% in size
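Read-out: total well GFP (ex488/em500-530) summed from mean per-cell fluorescence. Cells: HEPG2 CAGA-GFP, 1% FBS DMEM, 18 h at 37 degrees C with 500 pg/mL final TGF-beta. Unstimulated wells served as the full-inhibition control; stimulated DMSO wells = 0%.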
HT1080 IDH1KD tx: kills HT-1080 cells with IDH1 knockdown; Potency, µM (titrated, usually from 46.1 µM), actives largely listed as cytotoxic; AID 686971; HT-1080 IDH1 knockdown viability, ATP luminescence, 48 h; 2% of 360,000 active
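IDH1KD HT-1080 cells, 750/well, RPMI + 5% FBS; compound pinned after 2 h settling; 48 h, 37 °C; CellTiter-Glo luminescence; % activity normalised to DMSO and no-cell wells; curves fitted, classed by r2 and efficacy.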
HT1080-NT tox: kills 2HG-producing HT-1080-NT fibrosarcoma cells; AID 686970; HT-1080-NT fibrosarcoma viability, CellTiter-Glo ATP luminescence, 48 h; Potency, µM (doses to about 46.1 µM), most hits filed as cytotoxic; 1.6% of 360,000 active;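 further: NT is the 2HG producing partner of a matched IDH1 knockdown line; nearly all actives have a fitted effect of over 55% in size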
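Luminescent CellTiter-Glo readout after 48 hours of compound exposure at 37 degrees C defined viability of HT-1080-NT cells. Activity was normalized to DMSO wells and cell-free media wells; concentration-response curves were fitted and assigned curve classes.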
HepG2 tox: HepG2 cytotoxicity, counter-screen for TGF-b inhibitors. AID 588856. HepG2 CAGA-GFP viability, ATP luminescence, 18 h. Potency, µM (doses to about 46.1 µM), most hits filed as cytotoxic. 0.76% of 410,000 active
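HepG2 CAGA-GFP cells (1000/well, DMEM with 1% FBS) received compound, then TGF-beta at 500 pg/mL final, and were incubated 18 hours at 37 degrees C. Viability was read by CellTiter-Glo luminescence. Media-only wells were set as complete cell-killing and DMSO as no toxicity.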
IL1B secr inh: inflammasome signaling inhibition, IL-1 beta readout; THP-1 LPS/ATP IL-1B secretion, AlphaLISA, 16 h; active compounds read low; activity change, % at 57.5 µM; 4.7% of 360,000 active; in the data active means activity change below about -50%; inconclusive means mostly about -30% to -49%
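Secreted IL-1B measured by AlphaLISA bead assay after 16 h compound exposure of THP-1 cells; compounds (final up to 57.5 uM) added 1 h before LPS (250 ng/mL) and ATP (1.25 mM) stimulation; lower signal means less secretion.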
Of the large screens only hits and unclear results are named; the others gave an inactive call; ! = not active in a repeat. Most compounds without a hit are left out; they make up all but 6.5% or so of the library. Unless noted, the call rests on the fitted dose curve; in most records, active means well fitted curve in the direction sought with a large enough effect; inconclusive means small, poorly fitted or top-dose-only effect, or another doubt; inactive means no such curve, though single readings can be large; an effect the other way counts as inactive or inconclusive.

Cc1ccc(C(=O)c2ccc(N3CCOCC3)c(F)c2)cc1	IL1B secr inh inconclusive
O=C(N/N=C/c1ccccn1)c1cc([N+](=O)[O-])cc([N+](=O)[O-])c1	TGFb inhibitor 4.47µM
O=C(Nc1nnc([C@@H]2C[C@H](O)[C@@H](CO)O2)s1)c1c(F)cccc1F	IL1B secr inh -56 (no result: Giardia kill)
Nc1nc(NCCCN2CCOCC2)nc(Nc2ccccc2F)c1[N+](=O)[O-]	IL1B secr inh -57
COc1ccc(/C=N/n2c(-c3ccc(C)cc3)n[nH]c2=S)cc1OC	IL1B secr inh -51.0
CC1=CN2C(=N)/C(=C/c3ccc(Sc4ccc(C)cc4)o3)C(=O)N=C2S1	IL1B secr inh -58
COc1ccc(-c2c(-c3ccc4c(c3)OCO4)noc2C)cn1	none
Cc1cc(C)c2cc(CN(Cc3ccc4c(c3)OCO4)Cc3nnnn3Cc3ccco3)c(=O)[nH]c2c1	IL1B secr inh -62
OCCN(CCO)c1nc2ccccc2[nH]1	none
Cc1ccc2nc(Cl)c3nnnn3c2c1	TGFb inhibitor inconclusive, HT1080 IDH1KD tx 13µM, HepG2 tox 6.3µM, IL1B secr inh -94
CCOc1ccc(S(=O)(=O)NCc2ccccn2)cc1NC(=O)c1ccccc1F	HT1080 IDH1KD tx inconclusive, HT1080-NT tox 0.92µM
CC(C)c1cc(C(=O)N2CCCC(C(=O)c3ccc4ccccc4c3)C2)on1 (configuration not stated)	IL1B secr inh -89
CC(=O)c1c(C(C)=O)c(C)n(-c2nc(-c3ccccc3)c(C)s2)c1C	TGFb inhibitor inconclusive
CN1CCN(c2nc(-c3cccnc3)nc3scc(-c4ccccc4)c23)CC1	HT1080-NT tox inconclusive, IL1B secr inh -52
CCOc1ccc2nc(SCC(=O)Nc3cc4c(cc3C(C)=O)OCO4)[nH]c2c1	none
Cc1cccc(C(=O)N2CCC(N3CCN(Cc4ccc(F)cc4)C(=O)C3=O)CC2)c1	TGFb inhibitor inconclusive (no result: Giardia kill, HT1080 IDH1KD tx, HT1080-NT tox, IL1B secr inh)
O=S(=O)(Nc1cccc(-c2cn3c(n2)SCC3)c1)c1cccs1	TGFb inhibitor inconclusive
Cn1c(=O)c2cc(NC(=O)NCc3ccc(Cl)cc3Cl)ccc2n1Cc1ccccc1	IL1B secr inh -60 (no result: Giardia kill)
COc1ccc(C(=O)CCC(=O)N2CCN(c3ccc(N4CCOCC4)nn3)CC2)cc1	none
CCCOc1ccc(/C=C2/C(=O)ON=C2C)cc1OCC	none
CC(C)n1nc(C(=O)Nc2nc3ccccc3[nH]2)c2ccccc2c1=O	IL1B secr inh -53
Cc1ccc(S(=O)(=O)NCC(=O)N(CC(=O)NCc2ccco2)Cc2ccccc2)cc1	HepG2 tox 16µM
COCOCCn1cc(CN2CCS(=O)(=O)N(Cc3ccc(-c4ccc(Cl)c(Cl)c4)cc3)C(C)C2=O)nn1 (configuration not stated)	TGFb inhibitor inconclusive, HT1080 IDH1KD tx inconclusive, HT1080-NT tox 23µM (no result: Giardia kill)
O=C(NCCCN1CCCC1)c1cc2c(Cl)nc3ccccc3c2s1	HT1080 IDH1KD tx 21µM, HT1080-NT tox inconclusive (no result: IL1B secr inh)
CC1(C)O[C@@H]2C[C@H]3[C@@H]4C[C@H](F)C5=CC(=O)C=C[C@]5(C)[C@@]4(F)[C@@H](O)C[C@]3(C)[C@]2(C(=O)CO)O1	HT1080 IDH1KD tx inconclusive, IL1B secr inh -54
CCN(C[C@H]1N[C@@](CC)(C(=O)OC)[C@H]2C(=O)N(C)C(=O)[C@@H]12)C(=O)Nc1ccccc1	none
CC(C)(C)c1cc(NC(=O)Nc2ccc(Br)cc2Cl)no1	TGFb inhibitor inconclusive, IL1B secr inh -57
CN(C)CC/C=C1\c2cc(Cl)ccc2Sc2cc(F)c(F)cc21	TGFb inhibitor inconclusive, HT1080-NT tox inconclusive
CC12CCC3c4ccc(O)cc4CCC3C1CCC2=O (configuration not stated)	none
CC1CCN(C(=O)CSc2c3c(nc4cc(Cl)ccc24)CCCC3)CC1	TGFb inhibitor inconclusive, HepG2 tox 11.2µM (no result: Giardia kill, HT1080 IDH1KD tx, HT1080-NT tox, IL1B secr inh)
Cc1ccc(C)c(NC(=O)n2ncc3cc(Cl)ccc32)c1	none (no result: Giardia kill, HT1080 IDH1KD tx, HT1080-NT tox, IL1B secr inh)
Cc1cc(C(=O)N/N=C/c2c3ccccc3cc3ccccc23)n[nH]1	TGFb inhibitor inconclusive, HT1080 IDH1KD tx 16µM, HT1080-NT tox inconclusive
Cc1oc(-c2ccccc2F)nc1CS(=O)CC(=O)NCc1ccc(Cl)cc1 (configuration not stated)	none
CC(CCc1ccccc1)NC(=O)C1CCN(S(=O)(=O)c2ccc(F)cc2)CC1 (configuration not stated)	IL1B secr inh -63
O=C(c1cc(-c2ccncc2)nc2ccc(Br)cc12)N1CCN(Cc2ccc3c(c2)OCO3)CC1	IL1B secr inh -63
Oc1ccc2ccccc2c1/C=N/c1nc2c(s1)CCCC2	TGFb inhibitor inconclusive, HT1080 IDH1KD tx 23.1µM, HT1080-NT tox inconclusive
COc1cccc(CNC(=O)c2ccc(C)c(S(=O)(=O)N3CCOCC3)c2)c1	none
COc1cc(C(=O)NN=Cc2ccc(N(C)C)cc2)cc(OC)c1OC	HT1080 IDH1KD tx 2.9µM, HT1080-NT tox 3.7µM (no result: Giardia kill)
CCN(CC)c1ccc(CNc2nc3ccccc3n2CCN2CCOCC2)cc1	TGFb inhibitor inconclusive, IL1B secr inh -76
Cc1cccn2c(=O)c3cc(C#N)c(=NC(=O)c4ccccc4)n(Cc4ccco4)c3nc12	IL1B secr inh -76.4!
COc1cc(NC(=O)c2ccc(-c3ccnn3C)c3ccoc23)cc(OC)c1OC	none (no result: Giardia kill)
COc1ccc(CCN2C(=O)N(c3ccc(C)cc3)C(=O)C2CC(=O)Nc2ccc(F)cc2)cc1 (configuration not stated)	TGFb inhibitor inconclusive (no result: Giardia kill, HT1080 IDH1KD tx, HT1080-NT tox, IL1B secr inh)
O=C1CC(=O)Nc2cc(S(=O)(=O)N3CCN(c4ccc([N+](=O)[O-])cc4)CC3)ccc2N1	Giardia kill inconclusive
Cc1ccc(C(=O)N/N=C\c2ccc([N+](=O)[O-])o2)cn1	Giardia kill inconclusive, TGFb inhibitor inconclusive, HT1080 IDH1KD tx inconclusive, IL1B secr inh inconclusive
COc1ccc2[nH]c(CN3CCC(CO)(CCOc4ccccc4)CC3)c(C)c2c1	TGFb inhibitor inconclusive, HT1080 IDH1KD tx 23µM, HT1080-NT tox 15µM, IL1B secr inh -202
CC1CCN(C2=C(NS(=O)(=O)c3ccc(Cl)cc3)C(=O)c3ccccc3C2=O)CC1	none
CCOC(=O)Nc1sc2c(c1C#N)CCCC2	none
